# PI4K2A block = PI4K2A (human) kinase inhibition; activity change, negative = inhibition, % at 76.9 µM; AID 1346378; 0.13% of 420,000 active; purified PI4K2A, ADP-Glo luminescence, 1 h; hits give low values; in the data active means activity change below about -50%; inconclusive means mostly about -30% to -49%;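 further: -100% = wells without enzyme as full effect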
#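 In this quantitative HTS, ADP production by PI4K2A was quantified luminescently after 1 h at ambient temperature; 100 microM adenosine served as plate-quality control.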
# Giardia killer = Giardia lamblia killing; activity change, % at 7.66 µM, hits read low; Giardia lamblia trophozoite viability; AID 540267; 0.15% of 340,000 active; in the data active means activity change below about -80%; inconclusive means between about -30% and that limit;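 further: parasites exposed to compound for two days anaerobically before the ATP read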
#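 Anaerobic 48 hrs incubation at 37 deg C of 100 trophozoites/well with test compounds; ATPLite 1-Step luminescence, 15-30 min RT, reports cellular ATP as viability.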
# GALK inhibitor = galactokinase (human) inhibition. P51570. AID 1868. Potency, µM (highest dose often 57.5 µM), inactives show top-dose activity change, negative = inhibition, hits mostly inhibitors. Purified GALK, Kinase-Glo residual ATP luminescence. 0.007% of 270,000 active; further: potency means the concentration at half of the fitted maximal effect
# Target sequence (P51570 whole entry, looked up): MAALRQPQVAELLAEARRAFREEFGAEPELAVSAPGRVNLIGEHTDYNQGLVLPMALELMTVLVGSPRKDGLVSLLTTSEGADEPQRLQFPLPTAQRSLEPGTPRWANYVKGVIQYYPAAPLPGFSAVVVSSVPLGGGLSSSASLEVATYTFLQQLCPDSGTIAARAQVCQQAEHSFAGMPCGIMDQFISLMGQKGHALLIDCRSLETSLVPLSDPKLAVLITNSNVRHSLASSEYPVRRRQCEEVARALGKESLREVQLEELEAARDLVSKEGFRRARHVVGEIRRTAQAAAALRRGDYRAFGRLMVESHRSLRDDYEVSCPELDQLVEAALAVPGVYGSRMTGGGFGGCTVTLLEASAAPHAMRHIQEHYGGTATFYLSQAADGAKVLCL
#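 The enzyme phosphorylates galactose (100 uM) using ATP (35 uM); inhibition is detected as higher residual ATP, quantified by bioluminescence after 1 h reaction at room temperature, pH 8.0.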
# TrxR1 inh = inhibitors of rat thioredoxin reductase 1. O89049. recombinant rTrxR1, NADPH fluorescence consumption, selenite substrate. Potency, µM (titrated, usually from 114 µM), for the others: top-dose activity change, negative = inhibition, most hits filed as inhibitors. 1% of 390,000 active. AID 588453; further: potency means the concentration at half of the fitted maximal effect; nearly all actives have a fitted effect of over 65% in size
#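 Rat TrxR1 (90 nM in the dispensed reagent) was pre-reduced with 400 uM NADPH for 5 min at room temperature, then incubated with compound for 15 min. After 400 uM selenite was added, NADPH fluorescence (Ex 340/Em 450 nm) was followed for 8 min.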
# Coupling enz = inhibits coupling enzyme system, counter-screen for aldolase hits; coupling enzyme system counterscreen, AmpLite Red fluorescence; activity change, negative = inhibition, % at 58.2 µM, hits read low; 0.67% of 290,000 active; AID 2472; in the data active means activity change below about -30%
#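 Final compound at 57.5 uM, incubated 10 min at RT with coupling enzyme reagent (glyceraldehyde-3-phosphate), then 20 min with substrate and AmpLite Red detection. Fluorescence read at 525/598 nm; tests interference with the coupling assay, not aldolase inhibition.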
# TrxR1 substrate = is turned over as a substrate by rat TrxR1. purified TrxR1 substrate turnover, NADPH consumption readout. AID 588456. O89049. Potency, µM (titrated, usually from 114 µM), inactives show at the top dose activity change, negative = substrate turnover. 0.01% of 390,000 active; further: potency means the concentration at half of the fitted maximal effect; nearly all actives have a fitted effect of over 50% in size
#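 Rat TrxR1, dispensed at 90 nM, was prereduced with 400 uM NADPH (final) for 5 min at ~22 deg C, then incubated with compound 15 min before 400 uM selenite. A first-read NADPH fluorescence drop versus no-compound background flagged substrates.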
# Active calls of the source: *; ? = inconclusive; nt = no result given; [ ] = another dose, or the depositor's remark. Only some compounds are listed: those with a hit (about 1.5% of all), similar ones and a draw of the others. Unless noted, the call rests on the fitted dose curve; in most records, active means well fitted curve in the direction sought with a large enough effect; inconclusive means small, poorly fitted or top-dose-only effect, or another doubt; inactive means no such curve, though single readings can be large; an effect the other way counts as inactive or inconclusive. Unless noted, on the % scale 0 is the no-effect control and ±100 the full control effect.
SMILES,PI4K2A block,Giardia killer,GALK inhibitor,TrxR1 inh,Coupling enz,TrxR1 substrate
COc1ccc(-n2nc3cc(C)c(N)c(Br)c3n2)cc1,-1,-22,1%,11%[57.1 µM],-50*,7%
CC[C@]12c3[nH]c4cc(-c5ccco5)ccc4c3CCN1C(=O)[C@@H](CC(=O)NCCC1=CCCCC1)C[C@@H]2C(=O)N1CCN(C(=O)c2ccco2)CC1,-53*,4,nt,?,nt,28%
CC(c1ccccc1)N1CCn2c(nc3cc(NC(=O)c4cccs4)ccc32)C1 (centres undefined),0,-7,0%,-10%,-3,14%
Cc1ccccc1S(=O)(=O)NC1OC(=O)C(Oc2ccccc2)=C1Br (centres undefined),-5,7,-3%,?,0,6%[57.1 µM]
CS(=O)(=O)c1cc([N+](=O)[O-])c(Sc2nc3ccccc3[nH]2)c([N+](=O)[O-])c1,7,-7,-1%,1.3µM*,-41*,-7%
CC(=O)OCCCNc1cc(Sc2nc3ccccc3s2)c2nonc2c1[N+](=O)[O-],-10,9,-3%,0.32µM*,-35*,-2%
CC(C)(C)n1ncc2c(=O)n(Cc3ccccc3F)cnc21,nt,nt,nt,17%,nt,-3%
COc1cc(NC(C)CCCN)c2ncccc2c1Oc1ccccc1 (centres undefined),-21,6,3%,-12%[57.1 µM],-30*,-9%
CCCCn1c(SCC(=O)NCCOC)nc2ccc(N3CCOCC3)cc2c1=O,-4,-6,-1%,-15%,-37*,28%
Cc1ccc(-c2ccccc2NC(=O)CS(=O)CC(=O)Nc2ccc(C)c(Cl)c2)o1 (centres undefined),-16,?,7%,3.5µM*,2,1%
Cn1cccc1C1C(C#N)=C(N)OC2=C1C(=O)CCC2 (centres undefined),-10,-4,-2%,-17%,-34*,-3%
O=C(CSc1oc(-c2ccco2)nc1S(=O)(=O)c1ccccc1)NCC1CCCO1 (centres undefined),0,4,-3%,?,0,-9%
O=C(NCN1CCc2ccccc2C1)c1ccccc1,3,5,6%,11%[57.1 µM],4,6%[57.1 µM]
N#C/C(=C/c1ccc(-c2ccc(S(N)(=O)=O)cc2)o1)C(=O)Nc1ccccc1,-10,-19,-1%,-2%[57.1 µM],1,5%[57.1 µM]
CN(CCO)c1cc(N2CCCCC2)c2nonc2c1[N+](=O)[O-],0,-11,3%,45µM*,-5,-18%
Cc1cc2nc(-c3ccc[nH]c3=O)n(Cc3ccc(F)cc3)c2cc1C,-1,5,2%,?,1,125%
CCCn1c(CCC(=O)O)ccc1-c1cccs1,3,12,-1%,50µM*,-3,31%
CCN(CC)c1ccc(C(=C2C=CC(=[N+](CC)CC)C=C2)c2cc(S(=O)(=O)O)ccc2S(=O)(=O)[O-])cc1,-51*,nt,nt,nt,nt,nt
COc1cccc(C=Nc2ccc3c(c2)OCCO3)c1O,-63*,-23,1%,-17%,-14,-13%
Cc1[nH]c2ccccc2c1C(C[N+](=O)[O-])c1ccco1 (centres undefined),-15,0,-1%,13µM*,-9,2%
CCNc1nc(NCC)nc(N/N=C/c2ccc([N+](=O)[O-])o2)n1,4,-82*,-1%,45µM*,-7,-17%
CCOc1ccccc1C(c1c(O)nc(SC)[nH]c1=O)c1c(O)nc(SC)[nH]c1=O,0,-9,nt,?,nt,1%
CCNc1ccc(N=Nc2c(C)n(C)n(-c3ccccc3)c2=O)cc1,1,-98*,0%,-7%[57.1 µM],-3,-8%[57.1 µM]
CC(=O)NC(Cc1ccc([N+](=O)[O-])cc1)C(=O)NCC(N)C(=O)c1ccccc1 (centres undefined),nt,nt,nt,4%,nt,1%
CN(C)c1ccc(/C=C/c2cccc3cc4ccccc4nc23)cc1,nt,nt,nt,?,nt,-5%
CCCCn1c(N)c(-c2nc3ccccc3o2)c2c([N+](=O)[O-])nn(CC)c(=O)c21,2,4,1%,10%[57.1 µM],-1,-8%[57.1 µM]
CCn1cc(C(=O)N2CCN(c3cccc(Cl)c3)CC2)c(=O)c2cc(S(=O)(=O)N3CCOCC3)ccc21,-7,nt,nt,10%,nt,-3%

# Bioassay records: PubChem BioAssay, National Center for Advancing Translational Sciences (NCATS)
